PubChem BioAssay (NCI)
This is part of a sample that, as a whole, favours compounds with a hit. Of some 83,000 tested, about 20% had one in any assay.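 Note: values are percent growth. 100 is the growth of untreated cells, values between 100 and 0 indicate rising inhibition; between -100 and 0 indicates cell death.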 Activity calls are given as the source filed them. The calls were made as follows: active = growth percent below 10; inactive = the rest.

How the values were obtained:
Assay in all cases: NCI-60 one-dose screen, 48 h (100 = growth as untreated, 0 = no growth, -100 = all killed)
[1] = tested on: NCI-H23 lung; details: 10 µM unless noted
[2] = tested on: NCI-H226 lung; details: 10 µM unless noted
[3] = tested on: NCI-H322M lung; details: 10 µM unless noted
[4] = tested on: NCI-H460 lung; details: 10 µM unless noted
[5] = tested on: HOP-92 NSCLC; details: 10 µM
[6] = tested on: NCI-H522 lung; details: 10 µM
[7] = tested on: A549/ATCC NSCLC; details: 10 µM unless noted
[8] = tested on: HOP-62 NSCLC; details: 10 µM unless noted
[9] = tested on: 786-0 renal; details: 10 µM unless noted
[10] = tested on: COLO 205 colon; details: 10 µM unless noted

Measured: growth

COC1=CC(c2ccc[nH]2)=N/C1=C\c1[nH]c(C)c(C(=O)CCCCC(=O)NC(C)(C)C)c1C
inactive: [1] 40.6% | [2] 37.3% | [3] 45.7% | [7] 11.4%
active: [4] 5.36% | [5] 3% | [6] -28.1%

COc1cc(/C=C/C(=O)/C=C(/C=C/c2ccc(OC(C)=O)c(OC)c2)OB(F)F)ccc1OC(C)=O
inactive: [1] 61.5% | [2] 87.1% | [3] 99.6% | [8] 103% | [5] 62.5% | [6] 16.8% | [7] 82.7% | [9] 80.7% | [10] 71.2%

CCCNC(=O)Oc1ccc(/C(=C(/CC)Cc2ccccc2)c2ccc(OCCN(CC)CC)cc2)cc1
active: [10] -49%
inactive: [1] 83.8% | [2] 87.3% | [3] 87.4% | [8] 84.2% | [5] 55.7% | [6] 76.8% | [7] 63.6% | [9] 80.7%

COc1ccc(-c2nc(SCC(C)C)nc(Nc3ccc(C)cc3)c2C#N)cc1
inactive: [1] 73.9% | [2] 65.6% | [3] 52.9% | [8] 88.5% | [5] 73.9% | [6] 81.4% | [7] 52.6% | [9] 24.4% | [10] 46.6%

Cc1ccc(CC(=O)O)c(C)c1
inactive: [1] 91.3% | [2] 99.8% | [3] 108% | [8] 99.6% | [5] 98.5% | [6] 85% | [7] 94.5% | [9] 105% | [10] 113%

CSC1=Nc2c(c(C)c(-c3ccccc3)n2CCCCl)C2=NC(=O)CN12
inactive: [1] 77.6% | [2] 79.3% | [3] 82.1% | [8] 64.3% | [5] 64.7% | [6] 55.8% | [7] 74.1% | [9] 77.9% | [10] 79.1%

O=C(O)c1ccc(-c2nn(-c3ccc(C(=O)O)cc3)cc2CNc2ccc(Br)cc2)cc1
inactive: [1] 106% | [2] 115% | [3] 100% | [8] 104% | [5] 102% | [6] 85.4% | [7] 101% | [9] 102% | [10] 108%

CCOP1(=O)CC(C)=C(Cl)C(P(=O)(O)O)C1 (centres undefined)
inactive: [1] 93.3% | [2] 99.9% | [3] 108% | [4] 114% | [5] 89.1% | [6] 89.7% | [7] 94.8%

COc1ccc(CNCCCN2C(=O)c3ccc4c5c(ccc(c35)C2=O)C(=O)N(CCCNCc2ccc(OC)c(OC)c2OC)C4=O)c(OC)c1OC
active: [1] -74.8% | [2] -64.7% | [3] -60.5% | [8] -44.3% | [5] -43.5% | [6] -88.6% | [7] -89.4% | [9] -78.8% | [10] -43.9%

CCCCCCN(CCCCCC)CCC(=O)Nc1ccc(S(=O)(=O)c2ccc(NC(=O)CCN(CCCCCC)CCCCCC)cc2)cc1
inactive: [1] 84.3% | [2] 78.6% | [3] 75.3% | [8] 76.8% | [5] 69.4% | [7] 94.1% | [9] 90.5% | [10] 74.1%

COc1cc2ncnc(-n3ncc4cc(NC(=O)Nc5ccc(Cl)c(C)c5)ccc43)c2cc1OC
inactive: [1] 95.5% | [2] 85.9% | [3] 88.7% | [4] 102% | [5] 93.7% | [6] 86.9% | [7] 99.9% | [9] 77.5%

CC(=O)OCC(=O)[C@@]1(O)[C@H](C)C[C@H]2[C@@H]3C=C(C)C4=Cc5c(cnn5-c5ccc(F)cc5)C[C@]4(C)[C@H]3[C@@H](O)C[C@@]21C
inactive: [2] 59.9% | [3] 49.9% | [5] 24.4% | [7] 16.7%
active: [1] -28.2% | [8] -11.8% | [6] -23.7% | [9] -26.5% | [10] -39.2%

Cc1cc2c(-c3nc4ccccc4[nH]3)c(O)c(O)cc2c(O)c1-c1c(C)cc2c(-c3nc4ccccc4[nH]3)c(O)c(O)cc2c1O
inactive: [3] 20.2% | [5] 29.1%
active: [1] -19.5% | [2] -18.2% | [4] -53.7% | [6] -36.8% | [7] -25.4% | [9] -11.1%

O=C(/C=C\c1ccc(NCc2ccc(C(=O)O)cc2)cc1)CCl
active: [6] -78.1%
inactive: [1] 94.3% | [2] 111% | [3] 97% | [8] 75.1% | [5] 99.7% | [7] 100% | [9] 90.4% | [10] 78.6%

O=C1CSC(c2ccccc2Cl)N1c1nnc(-c2ccncc2)o1 (centres undefined)
inactive: [1] 85.9% | [2] 93.9% | [3] 105% | [8] 90.2% | [5] 95.9% | [7] 101% | [9] 93.6%

CCCCCSc1ccc2nc(NC(=O)OCCC)sc2c1
inactive: [1] 25.5% | [2] 30.1% | [3] 50% | [4] 13.9% | [5] 36.3% | [6] 29.4% | [7] 46.4% | [9] 31.1%

N#CCCCCCCCCCCC#N
inactive: [1] 93.8% | [2] 111% | [3] 114% | [8] 104% | [6] 86% | [7] 93.3% | [9] 99.9% | [10] 111%

COc1ccc(NC(=O)/C=C(C)/C=C/C=C(C)/C=C/C2=C(C)CCCC2(C)C)cc1
inactive: [1] 93.4% | [2] 78.2% | [3] 90.8% | [4] 30.6% | [5] 62% | [6] 51.7% | [7] 39.9%

Cc1ccc(C(=O)NN)cc1
inactive: [1] 101% | [2] 109% | [3] 127% | [8] 104% | [6] 102% | [9] 106% | [10] 115%

CCCCCCNC(=O)Oc1ccc(/C(=C(/C)Cc2ccc(OC)cc2)c2ccc(OCCN(C)C)cc2)cc1
inactive: [1] 82.5% | [2] 85.7% | [3] 86.5% | [8] 74.6% | [5] 46% | [6] 60% | [7] 54% | [9] 59.4%
active: [10] -60.4%

Cc1c([C@H](C(Cl)Cl)[C@H](O)[C@H]2C[C@H](C)C(=O)O2)ccc2c1C(=O)[C@H]1[C@H]2C[C@@H](Br)[C@@]23O[C@@H](CO[C@H]2O)CC13C (some centres undefined)
active: [7] -1.06%
inactive: [1] 20.3% | [2] 42.9% | [3] 33.1% | [8] 49.8% | [5] 69.2% | [9] 40.1%

COc1ccc(Oc2[nH]n(C3=Nc4ccccc4Sc4ccccc43)c(=O)c2C#N)cc1
inactive: [1] 95.7% | [2] 100% | [3] 125% | [8] 92.1% | [5] 74.2% | [6] 74.9% | [7] 98.4% | [9] 104% | [10] 111%

COc1ccc(-c2nc(SCC(C)C)nc(Nc3ccc([N+](=O)[O-])cc3)c2C#N)cc1
inactive: [1] 98.5% | [2] 85.3% | [3] 86.8% | [4] 57% | [5] 93.3% | [6] 92% | [7] 61.5% | [9] 94.7%

Ic1ccc(SSc2ccc(I)cc2)cc1
inactive: [1] 98% | [2] 90.6% | [3] 100% | [8] 108% | [5] 90.7% | [6] 86.7% | [7] 74.1% | [9] 92.6% | [10] 124%

CN1C(=O)C(=Cc2coc3ccc(Br)cc3c2=O)C(=O)N(C)C1=O
inactive: [1] 94.5% | [2] 97.2% | [3] 124% | [8] 94.5% | [5] 81.3% | [6] 95% | [7] 97.8% | [9] 112% | [10] 106%

O=C(Nc1ccc(Cl)c(Cl)c1)O/N=C\c1c(Cl)ccc([N+](=O)[O-])c1Cl
inactive: [1] 27% | [2] 58.4% | [3] 11.6% | [7] 45.5%
active: [8] -86.3% | [5] 6.84% | [6] -90.4% | [9] 5.13% | [10] -83.3%

CCCCCC(=C/c1ccccc1)/C=N/N=C(N)N
active: [8] -4.74% | [6] -65.3% | [9] -65.4% | [10] -93.9%
inactive: [1] 44.6% | [2] 66% | [3] 20.3%

CCOC(=O)c1c(C)oc2ncnc(Nc3ccc(C(=O)NCCc4ccccc4)cc3)c12
inactive: [1] 81.8% | [2] 63.2% | [3] 92.9% | [4] 83% | [5] 61.6% | [6] 66.9% | [7] 56.6% | [9] 74.9%

O=C(O)CC1Cc2ccccc2C1C(=O)O (centres undefined)
inactive: [1] 93.5% | [2] 102% | [3] 113% | [4] 106% | [5] 108% | [6] 95.9% | [7] 103% | [9] 105%
